Structures are written as SMILES.

Holding throughout (conditions): Compound concentration 20.0 uM, Protein concentration 2.0 uM, Result type QC Liability
Test [1] deals with Tyrosine-protein kinase ABL1 (Homo sapiens) (UniProt P00519).
The target in test [2] is Cyclin-dependent kinase 2 (Homo sapiens) (UniProt P24941).
Test [3] concerns the target Casein kinase I isoform delta (Homo sapiens) (UniProt P48730).
The target of test [4] is Glycogen synthase kinase-3 beta (Homo sapiens) (UniProt P49841).
For test [5], the target named is Mitogen-activated protein kinase 1 (Homo sapiens) (UniProt P28482).
Test [6] concerns the target T1, Aurora kinase A (Homo sapiens) (UniProt O14965).
T1 sequence (whole entry): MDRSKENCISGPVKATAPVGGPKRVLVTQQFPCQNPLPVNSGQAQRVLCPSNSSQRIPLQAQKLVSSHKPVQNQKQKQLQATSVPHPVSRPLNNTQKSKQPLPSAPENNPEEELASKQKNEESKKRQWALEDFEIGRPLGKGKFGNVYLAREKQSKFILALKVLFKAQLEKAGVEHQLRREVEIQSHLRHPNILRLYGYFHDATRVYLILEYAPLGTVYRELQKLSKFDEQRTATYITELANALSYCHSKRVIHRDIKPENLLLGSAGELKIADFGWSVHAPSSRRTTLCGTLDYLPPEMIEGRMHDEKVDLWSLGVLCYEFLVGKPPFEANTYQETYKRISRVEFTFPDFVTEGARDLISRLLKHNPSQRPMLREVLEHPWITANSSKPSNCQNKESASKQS

In test [7] the target is T2, Transcription intermediary factor 1-alpha (Homo sapiens) (UniProt O15164).
T2 sequence (whole entry): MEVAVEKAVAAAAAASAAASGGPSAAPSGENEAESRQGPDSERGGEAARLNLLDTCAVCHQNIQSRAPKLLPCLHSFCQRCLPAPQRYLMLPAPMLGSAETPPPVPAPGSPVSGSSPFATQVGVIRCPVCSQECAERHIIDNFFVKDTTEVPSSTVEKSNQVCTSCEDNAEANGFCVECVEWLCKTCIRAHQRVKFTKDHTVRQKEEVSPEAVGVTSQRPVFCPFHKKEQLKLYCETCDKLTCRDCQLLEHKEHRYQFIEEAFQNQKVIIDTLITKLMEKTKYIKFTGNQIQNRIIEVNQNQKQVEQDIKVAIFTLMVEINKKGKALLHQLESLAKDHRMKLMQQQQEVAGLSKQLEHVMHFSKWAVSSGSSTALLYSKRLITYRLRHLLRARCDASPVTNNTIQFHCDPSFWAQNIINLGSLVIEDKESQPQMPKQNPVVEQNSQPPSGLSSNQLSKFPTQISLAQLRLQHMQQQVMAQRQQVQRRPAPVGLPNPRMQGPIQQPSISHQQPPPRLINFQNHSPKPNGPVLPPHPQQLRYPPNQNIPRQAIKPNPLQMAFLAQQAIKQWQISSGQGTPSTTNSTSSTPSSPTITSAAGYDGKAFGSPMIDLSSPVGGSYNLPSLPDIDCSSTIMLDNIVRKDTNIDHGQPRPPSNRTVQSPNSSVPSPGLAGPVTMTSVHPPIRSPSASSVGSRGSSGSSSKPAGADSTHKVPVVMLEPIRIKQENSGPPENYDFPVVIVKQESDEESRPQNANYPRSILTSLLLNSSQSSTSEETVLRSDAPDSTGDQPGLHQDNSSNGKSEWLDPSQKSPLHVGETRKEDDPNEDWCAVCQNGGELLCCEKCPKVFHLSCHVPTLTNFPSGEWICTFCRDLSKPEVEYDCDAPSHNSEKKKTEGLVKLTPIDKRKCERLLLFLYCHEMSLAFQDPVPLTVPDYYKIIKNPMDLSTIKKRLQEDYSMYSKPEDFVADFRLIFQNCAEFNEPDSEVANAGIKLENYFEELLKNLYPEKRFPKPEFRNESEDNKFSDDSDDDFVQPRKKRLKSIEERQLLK

Mitogen-activated protein kinase 1 (Homo sapiens), sequence (P28482 whole entry): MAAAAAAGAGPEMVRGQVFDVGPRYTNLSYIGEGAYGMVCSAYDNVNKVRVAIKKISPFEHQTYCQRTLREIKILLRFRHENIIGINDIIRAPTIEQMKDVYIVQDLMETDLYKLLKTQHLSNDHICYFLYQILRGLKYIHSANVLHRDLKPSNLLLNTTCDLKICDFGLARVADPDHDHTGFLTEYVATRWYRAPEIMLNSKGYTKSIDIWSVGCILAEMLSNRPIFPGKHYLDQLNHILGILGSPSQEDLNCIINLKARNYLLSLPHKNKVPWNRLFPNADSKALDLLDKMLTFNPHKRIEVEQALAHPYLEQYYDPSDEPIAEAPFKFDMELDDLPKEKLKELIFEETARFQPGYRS
Glycogen synthase kinase-3 beta (Homo sapiens), sequence (P49841 whole entry, looked up): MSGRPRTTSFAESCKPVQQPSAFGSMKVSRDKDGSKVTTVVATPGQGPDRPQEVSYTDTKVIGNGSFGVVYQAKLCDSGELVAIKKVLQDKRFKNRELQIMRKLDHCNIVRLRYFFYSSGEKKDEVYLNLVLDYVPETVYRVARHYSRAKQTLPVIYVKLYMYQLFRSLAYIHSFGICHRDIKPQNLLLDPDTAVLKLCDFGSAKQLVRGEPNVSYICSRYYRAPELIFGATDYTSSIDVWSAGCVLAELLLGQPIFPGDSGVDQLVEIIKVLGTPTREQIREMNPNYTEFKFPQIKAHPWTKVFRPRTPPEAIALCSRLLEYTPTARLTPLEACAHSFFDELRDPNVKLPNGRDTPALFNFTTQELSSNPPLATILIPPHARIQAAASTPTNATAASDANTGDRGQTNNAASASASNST
Casein kinase I isoform delta (Homo sapiens), sequence (P48730 whole entry, looked up, canonical isoform): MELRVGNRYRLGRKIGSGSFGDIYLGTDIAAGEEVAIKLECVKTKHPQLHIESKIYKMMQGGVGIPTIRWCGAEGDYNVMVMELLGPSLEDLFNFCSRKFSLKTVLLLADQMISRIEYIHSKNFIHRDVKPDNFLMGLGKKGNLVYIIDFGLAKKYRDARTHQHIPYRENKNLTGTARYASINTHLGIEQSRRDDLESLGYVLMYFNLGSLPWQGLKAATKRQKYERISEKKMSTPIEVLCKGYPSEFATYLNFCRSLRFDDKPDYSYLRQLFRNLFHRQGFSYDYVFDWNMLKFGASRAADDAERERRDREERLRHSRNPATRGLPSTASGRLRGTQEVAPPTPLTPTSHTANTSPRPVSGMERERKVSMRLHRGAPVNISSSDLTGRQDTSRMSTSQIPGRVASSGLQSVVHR
Tyrosine-protein kinase ABL1 (Homo sapiens), sequence (P00519 whole entry): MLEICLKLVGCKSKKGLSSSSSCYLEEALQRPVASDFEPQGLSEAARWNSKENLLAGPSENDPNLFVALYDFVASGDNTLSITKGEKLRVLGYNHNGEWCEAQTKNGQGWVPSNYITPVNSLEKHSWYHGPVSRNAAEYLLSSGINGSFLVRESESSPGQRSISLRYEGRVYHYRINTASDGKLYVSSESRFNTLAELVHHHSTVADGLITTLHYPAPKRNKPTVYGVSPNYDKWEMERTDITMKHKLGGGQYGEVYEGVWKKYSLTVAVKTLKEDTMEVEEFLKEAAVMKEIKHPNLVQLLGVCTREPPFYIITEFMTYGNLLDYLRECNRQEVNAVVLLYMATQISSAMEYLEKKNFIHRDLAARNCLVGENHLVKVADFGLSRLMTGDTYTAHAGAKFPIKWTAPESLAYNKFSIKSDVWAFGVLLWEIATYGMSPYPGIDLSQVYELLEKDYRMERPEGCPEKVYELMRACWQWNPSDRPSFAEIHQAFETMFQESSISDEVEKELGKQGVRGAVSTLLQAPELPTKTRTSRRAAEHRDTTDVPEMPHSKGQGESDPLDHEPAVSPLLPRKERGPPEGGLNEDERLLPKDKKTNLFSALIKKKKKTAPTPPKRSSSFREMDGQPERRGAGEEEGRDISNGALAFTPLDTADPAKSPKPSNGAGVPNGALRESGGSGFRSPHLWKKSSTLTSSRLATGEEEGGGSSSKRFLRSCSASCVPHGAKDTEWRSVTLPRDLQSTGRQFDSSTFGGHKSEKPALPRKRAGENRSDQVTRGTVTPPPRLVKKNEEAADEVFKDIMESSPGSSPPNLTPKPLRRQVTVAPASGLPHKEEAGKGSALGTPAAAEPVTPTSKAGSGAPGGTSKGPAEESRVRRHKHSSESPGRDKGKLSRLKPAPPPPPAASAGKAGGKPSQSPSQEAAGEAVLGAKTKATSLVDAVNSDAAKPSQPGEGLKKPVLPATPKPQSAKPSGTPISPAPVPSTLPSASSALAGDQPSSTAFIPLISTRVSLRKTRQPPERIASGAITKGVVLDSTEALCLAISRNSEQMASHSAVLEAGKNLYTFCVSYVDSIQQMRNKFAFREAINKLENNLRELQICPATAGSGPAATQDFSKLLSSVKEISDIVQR

Regarding `Cc1nnc2n1-c1sc3c(c1C(c1ccccc1Cl)=NC2)C[C@H](C(=O)N1CCOCC1)C3`, the ΔTm in test [1] is 0.62 °C; in test [2], 0.85 °C; in test [3], 0.25 °C; in test [4], 0.26 °C; in test [5], 0.42 °C; in test [6], -0.08 °C. Also, the ΔTm in test [7] is -0.99 °C.
Turning to `C[C@H](CCC(=O)O)[C@H]1CC[C@H]2[C@@H]3[C@@H](O)C[C@@H]4C[C@H](O)CC[C@]4(C)[C@H]3CC[C@]12C`, the ΔTm in test [1] is 0.07 °C; in test [2] it was 0.52 °C; in test [3] it was 0.77 °C; in test [4], -0.56 °C; in test [5] it was 0.29 °C; in test [6], -1.74 °C. In test [7], the ΔTm is -2.12 °C.
With `C=CC(=O)Nc1ccc2[nH]c(=O)n(C3CCN(Cc4ccc(-c5ccc6c(c5)NC(=O)CO6)cc4)CC3)c2c1`, the ΔTm in test [1] is 0.74 °C; in test [2], -0.1 °C; in test [3], 0.68 °C; in test [4] it was 3.14 °C; in test [5] it was 0.64 °C; in test [6] it was 1.01 °C. The ΔTm in test [7] is -2.17 °C.
Consider `C=CC(=O)Nc1cc(-c2nn(C3CCC(N4CCN(C(C)=O)CC4)CC3)c3ncnc(N)c23)ccc1Oc1ccccc1` (stereo not given), for which the shift in melting temperature (ΔTm) in test [1] is 0.84 °C; in test [2], 0.18 °C; in test [3] it was 0.89 °C; in test [4] it was -1.12 °C; in test [5] it was 0.34 °C; in test [6], 4.07 °C. Further, the ΔTm in test [7] was -1.68 °C.
On to `N[C@H](C(=O)O)[C@@H]1CC(Cl)=NO1`, for which the thermal shift (ΔTm) in test [1] was -0.08 °C; in test [2] it was 0.85 °C; in test [3] it was 0.22 °C; in test [4], 0.23 °C; in test [5] it was 0.14 °C; in test [6], -0.37 °C. Also, in test [7], the thermal shift (ΔTm) is -0.82 °C.
As to `COc1ccc(-n2nc(C(F)(F)F)cc2-c2ccc(Cl)cc2)cc1`, the ΔTm in test [1] is 0.2 °C; in test [2], 1.23 °C; in test [3], 0.03 °C; in test [4] it was -0.24 °C; in test [5], 0.69 °C; in test [6], -0.08 °C. In addition, the thermal shift (ΔTm) in test [7] is -0.34 °C.
For the compound `CS(=O)(=O)c1ccc(-c2cnc(N)c(C(=O)Nc3ccccc3)n2)cc1`, the thermal shift (ΔTm) in test [1] is 0.67 °C; in test [2], 0.23 °C; in test [3] it was -0.19 °C; in test [4], 3.54 °C; in test [5], 0.38 °C; in test [6], 0.45 °C. Besides, in test [7], the ΔTm was -1.74 °C.
As to `COP(=O)(CCC(N)C(=O)O)Oc1cccc(CC(=O)O)c1` (stereo not given), the shift in melting temperature (ΔTm) in test [1] was -0.06 °C; in test [2], 0.07 °C; in test [3], 0.36 °C; in test [4], -0.02 °C; in test [5], 0.13 °C; in test [6], -0.17 °C. Besides, the ΔTm in test [7] was 0.32 °C.
With `CCN1C(=O)C(c2cccc(C(=O)O)c2)C(=O)N(c2ccccc2)c2cc(C(F)(F)F)ccc21` (stereo not given), the ΔTm in test [1] is -0.5 °C; in test [2], -0.13 °C; in test [3], 0.29 °C; in test [4], -1.43 °C; in test [5], 0.17 °C; in test [6] it was -0.25 °C. The ΔTm in test [7] turned out to be 0.23 °C.
In the case of `COc1nc2ccc([C@@](O)(c3ccc(Cl)cc3)c3cncn3C)cc2c(Cl)c1Cc1ccc(-n2cccn2)cc1`, the ΔTm in test [1] is -0.22 °C; in test [2] it was -0.1 °C; in test [3], -0.84 °C; in test [4] it was -1.9 °C; in test [5] it was -0.39 °C; in test [6], -0.59 °C. Besides, the ΔTm in test [7] was -0.54 °C.
Consider `CNC(=O)c1cc(C(=O)NC2CC2)cn(Cc2ccccc2)c1=O`, for which the ΔTm is 0.07 °C in test [1]; 0.96 °C in test [2]; -0.04 °C in test [3]; -0.41 °C in test [4]; 0.38 °C in test [5]; -0.78 °C in test [6]. Besides, in test [7], the thermal shift (ΔTm) is -0.29 °C.
Regarding `C=C[C@@]12CCc3cc(O)ccc3[C@H]1CC[C@@]1(C)[C@H]2CC[C@@H]1O`, the ΔTm stood at 0.27 °C in test [1]; 0.21 °C in test [2]; 0.08 °C in test [3]; 1.27 °C in test [4]; 0.21 °C in test [5]; 0 °C in test [6]. Moreover, the ΔTm in test [7] is -0.42 °C.
Consider `Cc1nnc2n1-c1sc3c(c1C(c1ccccc1Cl)=NC2)CC(C(=O)N1CCOCC1)C3` (stereo not given), for which the ΔTm is 0.38 °C in test [1]; 1.08 °C in test [2]; 0.02 °C in test [3]; -0.24 °C in test [4]; 0.25 °C in test [5]; 0.1 °C in test [6]. In test [7], the ΔTm turned out to be 0.23 °C.
Take `CCN(CC)CCO[C@H]1CC[C@@]2(C)C(=CC[C@@H]3[C@@H]2CC[C@]2(C)C(=O)CC[C@@H]32)C1`: the thermal shift (ΔTm) is 0.26 °C in test [1]; 0.63 °C in test [2]; -0.08 °C in test [3]; -0.11 °C in test [4]; 0.35 °C in test [5]; -0.37 °C in test [6]. Moreover, the ΔTm in test [7] is -0.77 °C.
As for `COc1ccc(OC(=O)N(CC(=O)O)Cc2ccc(OCCc3nc(-c4ccccc4)oc3C)cc2)cc1`, the shift in melting temperature (ΔTm) in test [1] is 0.16 °C; in test [2], -0.27 °C; in test [3], 0.56 °C; in test [4], -1.96 °C; in test [5], 0.18 °C; in test [6] it was -0.93 °C. Also, the ΔTm in test [7] is -4.78 °C.
In the case of `O=C1CCC(N2Cc3cc(CNC(=O)C(F)(F)c4ccc(Cl)cc4)ccc3C2=O)C(=O)N1` (stereo not given), the ΔTm is 0.53 °C in test [1]; 0.76 °C in test [2]; 0.06 °C in test [3]; 0.18 °C in test [4]; 0.34 °C in test [5]; -0.46 °C in test [6]. In addition, in test [7], the shift in melting temperature (ΔTm) was -0.96 °C.
On to `C[C@@H](CO)CCC[C@@H](C)[C@H]1CC[C@H]2[C@@H]3CC=C4C[C@@H](O)CC[C@]4(C)[C@H]3CC[C@]12C`, for which the ΔTm is 0.11 °C in test [1]; 0.17 °C in test [2]; 0.59 °C in test [3]; -0.96 °C in test [4]; 0.35 °C in test [5]; -1.67 °C in test [6]. In addition, the ΔTm in test [7] was -3 °C.
On to `CCCn1cc(-c2cc(C3C(=O)N(CC)c4ccc(C(F)(F)F)cc4N(c4ccccc4)C3=O)cc(OC)c2O)cn1` (stereo not given), for which the thermal shift (ΔTm) in test [1] was -0.36 °C; in test [2] it was 1.16 °C; in test [3], 0.47 °C; in test [4], -1.32 °C; in test [5], -7.84 °C; in test [6] it was 0.54 °C. Moreover, the shift in melting temperature (ΔTm) in test [7] stood at 0.28 °C.
As for `CN(C(=O)CCOCCOCCOCCOCCNc1cccc2c1C(=O)N(C1CCC(=O)NC1=O)C2=O)[C@H]1CC[C@@]2(C)[C@@H](CC[C@@H]3[C@@H]2CC[C@]2(C)[C@@H](c4ccc5ccncc5c4)CC[C@@H]32)C1` (stereo not given in full), the ΔTm in test [1] was 1.62 °C; in test [2], 0.45 °C; in test [3], -6.92 °C; in test [4], 2.49 °C; in test [5], -1.53 °C; in test [6], -1.77 °C. Besides, the shift in melting temperature (ΔTm) in test [7] was found to be 0 °C.
As for `CO[C@H](C)CN1CC[C@@]2(C)c3ccc(O)cc3C[C@@H]1C2(C)C`, the thermal shift (ΔTm) is 0.21 °C in test [1]; -0.28 °C in test [2]; 0.29 °C in test [3]; -0.8 °C in test [4]; 0.34 °C in test [5]; 0.3 °C in test [6]. Also, in test [7], the ΔTm came out at 0.33 °C.

The values are drawn from ChEMBL document CHEMBL5308504, “Tm Shift (DSF) assay results for EUbOPEN Chemogenomics Library” (2023).
